Experimental data published in PubChem BioAssay.
For part of these data: Potency and affinity values are given separately. Active and inactive are the calls of the source.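 How the source made its calls, unless noted: active means fluorescence ratio normalized to control raised more than 50% in primary screen plus both repeat runs; inactive means the rest.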

Experiments:
[1] = tested on: TRPC4 beta (transient receptor potential cation channel C4), mouse; test: activators of mouse TRPC4 channel, confirmation, cell-based, Fluo4 calcium, HEK293 TRPC4beta/mu-opioid, duplicates, 10 µM (AID 2426); conditions: Fluo4 calcium fluorescence, at 10 µM; stronger effect = higher value
[2] = tested on: transient receptor potential cation channel C4 beta (TRPC4), mouse; test: activators of mouse TRPC4 channel, confirmation, cell-based, second round, Fluo4, HEK293 TRPC4beta/mu-opioid, 1 µM (AID 2461;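 active means primary screen active and over 50% activation in each of two duplicate runs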); conditions: Fluo4 calcium fluorescence, at 1 µM; stronger effect = higher value
[3] = tested on: TRPC4 (transient receptor potential cation channel C4 beta), mouse; test: positive allosteric modulators of mouse TRPC4, confirmation, cell-based, second round, Fluo-4, HEK293 TRPC4beta/mu-opioid, 1 µM (AID 2554;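 active means primary screen hit whose fluorescence ratio, in both repeats, exceeds the weak agonist control mean by 3 SD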); conditions: DAMGO EC20, Fluo-4 calcium flux, at 1 µM; stronger effect = higher value
[4] = tested on: TRPC4 beta (transient receptor potential cation channel C4), mouse; test: positive allosteric modulators of mouse TRPC4, confirmation, cell-based, Fluo-4, HEK293 TRPC4beta/mu-opioid (AID 2555;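 active means primary screen hit whose calcium fluorescence ratio, in both repeats, exceeds the weak agonist control mean by 3 SD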); conditions: DAMGO EC20, Fluo-4 calcium flux, at 10 µM; stronger effect = higher value
[5] = target: Short transient receptor potential channel 4 (Mus musculus) (UniProt Q9QUQ5); test: inhibitors of mouse TRPC4 channel, confirmation, cell-based, Fluo4, HEK293 TRPC4beta/mu-opioid (AID 2636;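 active means calcium signal cut by more than 3 SD below the full-agonist control yet still positive, in both repeats and the earlier primary screen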); conditions: DAMGO, Fluo4 calcium flux, at 10 µM; stronger effect = higher value
[6] = target: Short transient receptor potential channel 4 (Mus musculus) (UniProt Q9QUQ5); test: inhibitors of mouse TRPC4 channel, confirmation, cell-based, second round, Fluo4, HEK293 TRPC4beta/mu-opioid, 1 µM (AID 2637;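 active means calcium signal ratio cut to more than 3 SD under the fully stimulated control mean yet still positive, in both repeats and the primary screen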;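 on inhibition: percent of integrated ratio relative to wells lacking test compound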); conditions: Fluo4 calcium flux, DAMGO, at 1 µM; stronger effect = higher value
[7] = target: Short transient receptor potential channel 4 (Mus musculus) (UniProt Q9QUQ5); test: mouse TRPC4 channel activators, dose response, cell-based, HEK293 TRPC4/mu-opioid, Fluo-4 calcium (AID 434937;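 active means primary screen activator hit with a dose response curve and TRPC4 channel activation at any tested dose; inactive means no activation, no dose response, or not a primary hit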)
[8] = target: Short transient receptor potential channel 4 (Mus musculus) (UniProt Q9QUQ5); test: TRPC4 positive allosteric modulators, dose response, cell-based, HEK293 TRPC4/mu-opioid, Fluo-4 calcium, EC20 DAMGO (AID 434941;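 active means earlier screen potentiator hit that boosts the TRPC4 ion channel at some dose, with a dose response; inactive means no potentiation, no dose response, or not a prior hit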;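 further: calcium entry triggered by an EC20 dose of DAMGO at the co-expressed mu-opioid receptor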)
[9] = target: Short transient receptor potential channel 6 (Mus musculus) (UniProt Q61143); test: inhibition of mouse TRPC6 channel, confirmation, selectivity assay for TRPC4 inhibitor project, cell-based, HEK293, membrane potential dye, duplicate (AID 434948;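 active means active in primary screen and both duplicates, each dropping signal beyond three positive-control SD with fluorescence still positive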); conditions: HEK293 TRPC6, membrane potential dye fluorescence, at 10 µM, stimulated with maximal-effect acetylcholine; stronger effect = higher value
[10] = target: Short transient receptor potential channel 6 (Mus musculus) (UniProt Q61143); test: activation of mouse TRPC6 channel, confirmation, selectivity assay for TRPC4 activator project, cell-based, HEK293, membrane potential dye, duplicate (AID 434950;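 active means membrane potential signal rise above negative control mean plus 3 SD in both duplicates, also active in the earlier TRPC4 screen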); conditions: HEK293 TRPC6, membrane potential fluorescence, at 10 µM; stronger effect = higher value
[11] = target: Short transient receptor potential channel 6 (Mus musculus) (UniProt Q61143); test: TRPC6 potentiation by TRPC4 potentiator hits, confirmation, selectivity assay for TRPC4 potentiator project, HEK293 cells, membrane potential dye, duplicate (AID 434952;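 active means compound raising the membrane signal above positive-control mean plus 3 SD in both repeats, and a primary screen hit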); conditions: HEK293 TRPC6, membrane potential dye fluorescence, at 10 µM, maximal acetylcholine added after compound; stronger effect = higher value
[12] = target: Short transient receptor potential channel 4 (Mus musculus) (UniProt Q9QUQ5); test: calcium flux activators in TRPC4/5HT1a cells, counter-screen for TRPC4 activator project, cell-based, second counter screen, HEK293 TRPC4/5HT1a, Fluo-4 (AID 434977;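 active means calcium signal rise above buffer-control mean plus 5 SD in both duplicates, and also a hit in the primary screen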); conditions: Fluo-4 calcium flux, at 10 µM; stronger effect = higher value
[13] = calcium flux inhibitors in TRPC4/5HT1a cells, confirmation, counter-screen for TRPC4 inhibitor project, cell-based, second counter screen, HEK293 TRPC4/5HT1a, Fluo-4 (AID 434978;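 active means primary screen active whose calcium signal fell more than 3 SD beyond the full-serotonin control mean in both duplicate plates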;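 on outcome: serotonin given first at submaximal then at maximal dose after compound preincubation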); conditions: Fluo-4 calcium flux, at 10 µM, serotonin added to trigger calcium flux; stronger effect = higher value
[14] = tested on: TRPC4 (mouse), co-expressed with 5HT1a in HEK293; test: calcium flux potentiators in TRPC4/5HT1a cells, confirmation, counter-screen for TRPC4 potentiator project, cell-based, second counter screen, HEK293 TRPC4/5HT1a, Fluo-4 (AID 434979;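 active means signal rise over 3 SD above mean of control wells given weak agonist, in both repeats and first screen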); conditions: Fluo-4 calcium flux, at 10 µM, serotonin added at its EC20 dose; stronger effect = higher value
[15] = calcium flux activation in mu-opioid HEK293 cells, confirmation, counter-screen for TRPC4 activator project, cell-based, HEK293 mu-opioid receptor line (AID 449723;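 active means hit in primary screen, with calcium signal over 5 SD above buffer well mean in both duplicates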;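 further: counter screen cells carry the mu-opioid receptor alone and lack TRPC4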); conditions: Fluo-4 calcium fluorescence, at 10 µM; stronger effect = higher value
[16] = calcium flux enhancement in mu-opioid HEK293 cells, confirmation, counter-screen for TRPC4 allosteric potentiator project, cell-based, HEK293 mu-opioid receptor line (AID 449724;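 active means calcium signal rise more than 3 SD above the low-dose agonist control mean, in both duplicate plates and the primary screen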); conditions: Fluo-4 calcium flux, at 10 µM, compound added before EC20 DAMGO stimulus; stronger effect = higher value

Short transient receptor potential channel 6 (Mus musculus), sequence (Q61143 whole entry, looked up): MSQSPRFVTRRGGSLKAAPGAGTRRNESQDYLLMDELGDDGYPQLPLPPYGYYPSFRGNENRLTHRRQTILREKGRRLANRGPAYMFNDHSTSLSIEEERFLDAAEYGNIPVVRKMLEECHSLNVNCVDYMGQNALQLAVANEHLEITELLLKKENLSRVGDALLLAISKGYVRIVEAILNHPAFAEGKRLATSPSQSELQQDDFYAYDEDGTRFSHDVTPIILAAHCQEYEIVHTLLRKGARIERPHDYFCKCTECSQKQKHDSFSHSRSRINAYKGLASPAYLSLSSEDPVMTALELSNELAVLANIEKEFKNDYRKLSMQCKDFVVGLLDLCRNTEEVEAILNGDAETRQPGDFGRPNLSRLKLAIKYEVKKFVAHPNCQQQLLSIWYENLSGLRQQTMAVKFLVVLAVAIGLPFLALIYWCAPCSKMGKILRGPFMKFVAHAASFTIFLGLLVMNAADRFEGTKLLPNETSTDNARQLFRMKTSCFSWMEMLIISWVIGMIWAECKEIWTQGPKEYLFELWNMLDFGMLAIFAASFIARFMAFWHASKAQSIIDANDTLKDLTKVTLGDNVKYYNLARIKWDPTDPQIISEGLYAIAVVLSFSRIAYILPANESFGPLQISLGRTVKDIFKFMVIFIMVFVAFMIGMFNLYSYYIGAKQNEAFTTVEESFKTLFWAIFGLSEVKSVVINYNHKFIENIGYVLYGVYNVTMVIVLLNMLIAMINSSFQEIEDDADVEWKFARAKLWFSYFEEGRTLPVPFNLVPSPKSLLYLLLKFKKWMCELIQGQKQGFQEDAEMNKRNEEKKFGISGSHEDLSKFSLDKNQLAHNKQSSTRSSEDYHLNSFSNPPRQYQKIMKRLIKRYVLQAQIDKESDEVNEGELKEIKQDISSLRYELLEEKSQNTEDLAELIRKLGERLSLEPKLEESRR
Short transient receptor potential channel 4 (Mus musculus), sequence (Q9QUQ5 whole entry, looked up): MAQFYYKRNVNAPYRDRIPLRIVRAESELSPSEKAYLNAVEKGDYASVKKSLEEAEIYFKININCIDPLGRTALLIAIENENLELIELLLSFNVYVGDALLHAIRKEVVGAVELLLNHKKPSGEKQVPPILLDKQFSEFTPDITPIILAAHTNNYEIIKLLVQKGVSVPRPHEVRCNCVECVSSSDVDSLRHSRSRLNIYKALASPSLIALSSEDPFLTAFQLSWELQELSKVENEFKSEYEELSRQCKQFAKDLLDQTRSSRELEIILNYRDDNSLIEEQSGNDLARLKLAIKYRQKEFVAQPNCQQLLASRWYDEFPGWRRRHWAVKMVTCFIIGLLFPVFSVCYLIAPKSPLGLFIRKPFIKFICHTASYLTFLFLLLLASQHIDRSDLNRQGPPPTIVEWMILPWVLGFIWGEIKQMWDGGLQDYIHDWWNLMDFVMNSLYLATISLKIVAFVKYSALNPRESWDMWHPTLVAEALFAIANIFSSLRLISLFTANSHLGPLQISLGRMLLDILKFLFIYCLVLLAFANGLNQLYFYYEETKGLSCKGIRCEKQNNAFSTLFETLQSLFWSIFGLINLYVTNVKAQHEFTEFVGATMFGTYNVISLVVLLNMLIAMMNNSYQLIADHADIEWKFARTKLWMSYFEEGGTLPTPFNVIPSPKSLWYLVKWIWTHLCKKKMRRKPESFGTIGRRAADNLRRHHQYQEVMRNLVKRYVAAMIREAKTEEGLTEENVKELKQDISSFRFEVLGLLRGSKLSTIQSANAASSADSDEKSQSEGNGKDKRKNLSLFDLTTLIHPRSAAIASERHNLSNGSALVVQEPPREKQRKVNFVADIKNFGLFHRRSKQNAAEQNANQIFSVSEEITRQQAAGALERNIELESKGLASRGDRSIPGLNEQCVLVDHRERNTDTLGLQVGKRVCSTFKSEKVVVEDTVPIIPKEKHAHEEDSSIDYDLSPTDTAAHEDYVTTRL

SMILES	outcome [1]	outcome [2]	outcome [3]	outcome [4]	inhibition [5]	outcome [6]	outcome [7]	outcome [8]	outcome [9]	outcome [10]	outcome [11]	outcome [12]	inhibition [13]	outcome [14]	outcome [15]	outcome [16]	inhibition [6]	outcome [5]	outcome [13]	inhibition [9]
Nc1cc(C(F)(F)F)ccc1Nc1ccccc1	inactive	inactive	inactive	inactive	90% (active)	inactive	inactive	inactive	inactive	inactive	inactive	inactive	27.6% (active)	inactive	inactive	inactive	–	–	–	–
COc1cccc(NC(=O)CCC(=O)N2CC(C)Oc3ccc(C)cc32)c1 (stereo not given)	inactive	inactive	inactive	inactive	85% (active)	inactive	inactive	inactive	inactive	inactive	inactive	inactive	42.1% (active)	inactive	inactive	inactive	–	–	–	–
CC(=O)C1=C(O)C(=O)N(Cc2ccccc2)C1c1ccc([N+](=O)[O-])cc1 (stereo not given)	inactive	inactive	inactive	inactive	95% (active)	–	inactive	inactive	inactive	inactive	inactive	inactive	34.5% (active)	inactive	inactive	inactive	61% (active)	–	–	–
C=C(C)Cn1c(SCC)nc2ccccc2c1=O	inactive	inactive	inactive	inactive	96% (active)	inactive	inactive	inactive	inactive	inactive	inactive	inactive	21.3% (active)	inactive	inactive	inactive	–	–	–	–
C/C(N)=C(/C#N)C(=O)COC(=O)CC12CC3CC(CC(C3)C1)C2	inactive	inactive	inactive	inactive	83% (active)	inactive	inactive	inactive	inactive	inactive	inactive	inactive	32.2% (active)	inactive	inactive	inactive	–	–	–	–
CN1CCN(Cc2cn[nH]c2-c2ccc(F)cc2F)[C@@H](c2ccccc2)C1	inactive	inactive	inactive	inactive	–	inactive	inactive	inactive	inactive	inactive	inactive	inactive	–	inactive	inactive	inactive	–	inactive	inactive	–
c1ccc(-c2nc(NCc3ccco3)c3ccccc3n2)nc1	inactive	inactive	inactive	inactive	93% (active)	–	inactive	inactive	–	inactive	inactive	inactive	22.1% (active)	inactive	inactive	inactive	74% (active)	–	–	34.5% (active)
CC(C)=CCN1CCN(Cc2cccc3nonc23)CC1CCO (stereo not given)	inactive	inactive	inactive	inactive	91% (active)	inactive	inactive	inactive	inactive	inactive	inactive	inactive	33.3% (active)	inactive	inactive	inactive	–	–	–	–
c1ccc(CNc2c3ccccc3nc3ccccc23)cc1	inactive	inactive	inactive	inactive	95% (active)	–	inactive	inactive	–	inactive	inactive	inactive	23.7% (active)	inactive	inactive	inactive	60% (active)	–	–	38% (active)
COc1cc(CNCCCN2CCOCC2)cc(Br)c1OCc1ccc(Cl)cc1	inactive	inactive	inactive	inactive	–	inactive	inactive	inactive	–	inactive	inactive	inactive	23.6% (active)	inactive	inactive	inactive	–	inactive	–	51% (active)
Clc1ccc2c(c1)-c1nnc(Br)n1-c1ccccc1S2	inactive	inactive	inactive	inactive	83% (active)	inactive	inactive	inactive	inactive	inactive	inactive	inactive	–	inactive	inactive	inactive	–	–	inactive	–
Cc1ccc(C)c2[nH]c(=O)c(CN(CC3CCCO3)C(=S)NCc3ccco3)cc12 (stereo not given)	inactive	inactive	inactive	inactive	79% (active)	inactive	inactive	inactive	inactive	inactive	inactive	inactive	37.5% (active)	inactive	inactive	inactive	–	–	–	–
Cc1ccc(NC(=O)c2cc(N3C(=O)C=CC3=O)ccc2N2CCOCC2)cc1	inactive	inactive	inactive	inactive	91% (active)	–	inactive	inactive	inactive	inactive	inactive	inactive	34.6% (active)	inactive	inactive	inactive	38% (active)	–	–	–
CC(/C=C1\SC(=S)N(C(C(=O)O)C(C)C)C1=O)=C\c1ccccc1 (stereo not given)	inactive	inactive	inactive	inactive	99% (active)	inactive	inactive	inactive	inactive	inactive	inactive	inactive	16% (active)	inactive	inactive	inactive	–	–	–	–
NS(=O)(=O)c1ccc(Nc2nc(-c3ccc(O)cc3O)cs2)cc1	inactive	inactive	inactive	inactive	98% (active)	–	inactive	inactive	inactive	inactive	inactive	inactive	–	inactive	inactive	inactive	47% (active)	–	inactive	–
COc1ccc(NC(=O)c2c[nH]n3c(=O)cc(C4CCN(C(=O)OC(C)(C)C)CC4)nc23)cc1Cl	inactive	inactive	inactive	inactive	86% (active)	–	inactive	inactive	inactive	inactive	inactive	inactive	40.1% (active)	inactive	inactive	inactive	41% (active)	–	–	–
Oc1ccc(CN2CCc3ccccc3C2)c2cccnc12	inactive	inactive	inactive	inactive	97% (active)	–	inactive	inactive	–	inactive	inactive	inactive	19.6% (active)	inactive	inactive	inactive	45% (active)	–	–	58% (active)
COc1ccccc1N1CCN(CC(C)N(C(=O)C2CCCCC2)c2ccccn2)CC1 (stereo not given)	inactive	inactive	inactive	inactive	93% (active)	–	inactive	inactive	inactive	inactive	inactive	inactive	1.31% (active)	inactive	inactive	inactive	52% (active)	–	–	–
COC(=O)c1cccc2c1-c1ccccc1/C2=N/O	inactive	inactive	inactive	inactive	81% (active)	–	inactive	inactive	inactive	inactive	inactive	inactive	27.9% (active)	inactive	inactive	inactive	43% (active)	–	–	–
O=[N+]([O-])c1ccc(CN2CCN(Cc3c[nH]c4ccccc34)CC2)cc1	inactive	inactive	inactive	inactive	83% (active)	inactive	inactive	inactive	inactive	inactive	inactive	inactive	28.9% (active)	inactive	inactive	inactive	–	–	–	–
CN(C(=O)CSc1nc(-c2ccc(C(C)(C)C)cc2)c(C#N)c(=O)[nH]1)C1CCCCC1	inactive	inactive	inactive	inactive	97% (active)	inactive	inactive	inactive	inactive	inactive	inactive	inactive	4.92% (active)	inactive	inactive	inactive	–	–	–	–
Clc1ccc(CN2C3=NCCN3c3ccccc32)cc1	inactive	inactive	inactive	inactive	99% (active)	–	inactive	inactive	inactive	inactive	inactive	inactive	14.4% (active)	inactive	inactive	inactive	75% (active)	–	–	–
CCCc1nc2ccccc2n1Cc1ccccc1OC	inactive	inactive	inactive	inactive	88% (active)	inactive	inactive	inactive	inactive	inactive	inactive	inactive	32.4% (active)	inactive	inactive	inactive	–	–	–	–
O=c1c2ccccc2[nH]c(=S)n1CCN1CCN(Cc2ccccc2)CC1	inactive	inactive	inactive	inactive	75% (active)	–	inactive	inactive	inactive	inactive	inactive	inactive	–	inactive	inactive	inactive	44% (active)	–	inactive	–
C#Cc1ccc(CN2CCCC(C(=O)Nc3ccccc3Oc3cccnc3)C2)cc1 (stereo not given)	inactive	inactive	inactive	inactive	92% (active)	–	inactive	inactive	inactive	inactive	inactive	inactive	21.7% (active)	inactive	inactive	inactive	39% (active)	–	–	–
CCCN1C2=NCCN2c2cc(C)c(C)cc21	inactive	inactive	inactive	inactive	91% (active)	–	inactive	inactive	–	inactive	inactive	inactive	25.6% (active)	inactive	inactive	inactive	48% (active)	–	–	40.5% (active)
CC(C)c1ccc(S(=O)(=O)/N=C2\C=C(NS(=O)(=O)c3ccccc3)C(=O)c3ccccc32)cc1	inactive	inactive	inactive	inactive	81% (active)	inactive	inactive	inactive	–	inactive	inactive	inactive	19.2% (active)	inactive	inactive	inactive	–	–	–	21.5% (active)
O=C(Nc1ccccc1Oc1cccnc1)C1CCCN(Cc2cccc(Cl)c2)C1 (stereo not given)	inactive	inactive	inactive	inactive	89% (active)	inactive	inactive	inactive	inactive	inactive	inactive	inactive	33.5% (active)	inactive	inactive	inactive	–	–	–	–
CN(C)C(CNC(=O)c1ccccc1OCc1ccc(Cl)cc1)c1ccco1 (stereo not given)	inactive	inactive	inactive	inactive	84% (active)	–	inactive	inactive	inactive	inactive	inactive	inactive	23% (active)	inactive	inactive	inactive	62% (active)	–	–	–
C=C(c1ccc(O)cc1)c1ccc(O)cc1	inactive	inactive	inactive	inactive	89% (active)	–	inactive	inactive	inactive	inactive	inactive	inactive	29.6% (active)	inactive	inactive	inactive	47% (active)	–	–	–
